Compound activity deposited in PubChem by NMMLSC.
A selection: hits, their analogues and other compounds. The true share with any hit is near 0.4%.
Rab2 wt GTP = changes GTP binding to wildtype dog Rab2A, up or down; GST-Rab2 wt beads, Bodipy-GTP binding, flow cytometry; GTP binding activity, % at 10 µM; 190,000 compounds, 0.19% hits;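 active = GTP binding activity at least 20 points away from 100%, either lowered or raised; inconclusive = signal likely due to the compound's own green fluorescence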;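 note: 0% = beads with excess unlabeled GTP and 100% = no-compound control corrected for plate trend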
Cdc42 wt = modulators (inhibitors or activators) of GTP binding to human Cdc42 wildtype; P60953; 190,000 compounds, 0.2% hits; GST-Cdc42 beads, Bodipy-GTP binding, flow cytometry; actives lie on both sides; AID 761; percent activity (GTP binding), % at 10 µM;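 active = percent activity GTP binding at least 20 points away from the 100% baseline, either down as inhibitor or up as activator; inconclusive = compound flagged as likely green fluorescent from well-wide comparison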;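 note: median bead fluorescence of bound Bodipy-FL-GTP at 100 nM; 0% = excess unlabeled GTP control and 100% = no compound control; below 100% means less GTP binding so inhibitor and above means activator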
Target sequence (P60953 whole entry, looked up): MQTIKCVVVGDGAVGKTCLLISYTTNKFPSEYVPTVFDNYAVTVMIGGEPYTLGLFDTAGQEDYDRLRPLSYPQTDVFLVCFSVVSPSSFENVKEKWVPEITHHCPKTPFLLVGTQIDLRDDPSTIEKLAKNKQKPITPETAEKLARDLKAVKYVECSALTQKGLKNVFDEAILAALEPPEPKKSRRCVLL
Rac1 wt GTP bind = alters GTP binding to wildtype human Rac1; P63000; GST-Rac1 beads, fluorescent GTP binding, flow cytometry; actives lie on both sides; 0 = cold GTP competed, 100 = untreated; GTP binding activity (% of control), % at 10 µM; 190,000 compounds, 0.27% hits;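 active = GTP binding activity at least 20 points away from the 100% control level, either lower or higher; inconclusive = compound flagged as likely green fluorescent, judged across all proteins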
Rab7 wt GTP bind = alters GTP binding to wildtype dog Rab7 | GST-Rab7 beads, fluorescent GTP binding, flow cytometry; actives lie on both sides; untreated = 100%, excess cold GTP = 0% | GTP binding activity (percent of control), % at 10 µM | 190,000 compounds, 0.055% hits | AID 758;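 active = fluorescent GTP binding to Rab7 beads changed by at least 20 points from the 100% baseline, either direction, mostly lower; inconclusive = compound itself probably fluorescent, or too few beads counted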;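 note: median green fluorescence of bound Bodipy-FL-GTP per Rab7 bead population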
HRas wt GTP = modulators of GTP binding to human HRas wildtype; P01112; GST-Ras wt beads, Bodipy-FL-GTP binding, flow cytometry; actives lie on both sides; GTP binding activity, % at 10 µM; 190,000 compounds, 0.14% hits; AID 759;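 active = GTP binding activity at least 20% away from the 100% baseline, either lowered as inhibitor or raised as activator; inconclusive = flagged as likely green fluorescent, judged across all proteins in the well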;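 note: 0% = unlabeled GTP competition control and 100% = no-compound control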
Target sequence (P01112 whole entry, looked up): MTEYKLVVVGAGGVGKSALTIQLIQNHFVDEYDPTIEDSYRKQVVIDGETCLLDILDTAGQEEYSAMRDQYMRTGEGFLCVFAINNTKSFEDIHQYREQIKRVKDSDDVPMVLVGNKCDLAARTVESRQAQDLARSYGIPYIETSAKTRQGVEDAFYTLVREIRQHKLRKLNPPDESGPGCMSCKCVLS
Rac1 act GTP bind = human Rac1 activated mutant GTP binding change | P63000 | GST-Rac1 activated beads, fluorescent GTP binding, flow cytometry; actives lie on both sides; 100% means binding = to untreated wells | percent activity (GTP binding), % at 10 µM | 190,000 compounds, 0.11% hits;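 active = GTP binding at least 20 percentage points away from the 100% baseline, in either direction, so actives lie on both sides; inconclusive = Compound likely fluorescent itself, or too few beads counted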
Active calls of the source: *; u = inconclusive; [ ] = another dose, or the depositor's remark.

SMILES	Rab2 wt GTP	Cdc42 wt	Rac1 wt GTP bind	Rab7 wt GTP bind	HRas wt GTP	Rac1 act GTP bind
NS(=O)(=O)c1ccc(N2N=C(c3ccccc3)CC2c2ccc(F)cc2)cc1 (configuration not stated)	94	89	94	93	97	96
CCOC(=O)c1nc(Nc2ccc(C(C)=O)cc2)c2ccccc2n1	86	83	78*	96	84	88
N#C/C(=C(/O)CCCl)c1ccccn1	99	99	96	99	97	95
CC1CCCN(c2nc3nonc3nc2N2CCCC(C)C2)C1 (configuration not stated)	98	101	107	99	101	99
Cc1[nH]n2c(=O)c3c(nc2c1-c1ccc(F)cc1)CCCC3	87	87	81	92	87	88
Cc1cc(C)n2nc(SCCOc3ccc(F)cc3)nc2n1	74*	68*	68*	100	73*	82
NS(=O)(=O)c1ccc(Nc2nc(-c3ccc(O)cc3O)cs2)cc1	77*	77*	78*	87	78*	86
Cc1c(C(=O)N/N=C/c2ccc(O)c(Br)c2)sc(N)c1C#N	79*	89	76*	93	80	92
COc1ccc(CCC(=O)NCCCNC(=O)CCc2ccc(OC)cc2)cc1	103	106	106	101	105	103
NC(=O)c1c(NC(=O)c2ccncc2)sc2c1CCCC2	86	85	87	94	88	92
CCOC(=O)CCn1nc(-c2ccc(Cl)cc2)cc1N	101	101	103	99	99	99
COc1cccc(Nc2ccccc2C(=O)O)c1	125*[activator]	130*[activator]	138*[activator]	127*[activator]	120*[activator]	126*[activator]
CCNC(=O)c1cc2c(=O)n3cccc(C)c3nc2n(CCc2ccccc2)c1=N	72*	71*	81	87	71*	82
N=c1c(C(=O)NCc2ccco2)cc2c(=O)n3ccccc3nc2n1CCc1ccccc1	75*	80	72*	91	77*	87
Cc1ccsc1/C=C/c1ccc2cccc(O)c2n1	104	102	109	105	103	99
O=C(C1CCCN(S(=O)(=O)c2cccc3nonc23)C1)N1CCC(Cc2ccccc2)CC1 (configuration not stated)	101	101	104	100	101	100
Cc1cccc2sc(NNC(=O)c3cc(=O)c4ccccc4o3)nc12	83	77*	81	97	84	74*
O=C(C1CCCO1)N1CCN(C(=S)Nc2ccccc2C(F)(F)F)CC1 (configuration not stated)	125*[activator]	108	109	108	117	104
Nc1[nH]n2c(=O)c3c(nc2c1N=Nc1ccc(Cl)cc1)CCCC3	81	86	74*	89	86	84
Cc1ccc(-n2c(-c3cnccn3)n[nH]c2=S)c(Br)c1	82	79*	81	84	80	80
COc1ccc2nc(C)cc(SCC(=O)N/N=C/c3cccc4ccccc34)c2c1	98	98	98	97	98	97
O=C(CSc1ccc2nnc(-c3ccc(F)cc3)n2n1)N1CCCc2ccccc21	93	95	97	93	91	95
O=C(COC(=O)/C=C/c1ccc(Cl)cc1)Nc1ccc2c(c1)OCCO2	76*	83	79*	87	81	78*
Cc1oc2c(O)c(O)ccc2c(=O)c1-c1cnn(-c2ccccc2)c1	101	100	97	101	99	95
O=C(O)c1cc([N+](=O)[O-])ccc1NCc1ccccc1	153*[activator]	172*[activator]	204*[activator]	137*[activator]	150*[activator]	146*[activator]
SMILES	Rab2 wt GTP	Cdc42 wt	Rac1 wt GTP bind	Rab7 wt GTP bind	HRas wt GTP	Rac1 act GTP bind
Cc1ccc(N2C(=O)c3ccccc3C2Nc2cccnc2)nc1 (configuration not stated)	104	110	121*[activator]	99	101	103
CC1(C)OC(=O)C(=Cc2ccc(-c3ccc(S(N)(=O)=O)cc3)o2)C(=O)O1	92	92	88	98	88	85
Cc1nc(C(=O)N(C)C)nn1-c1ccc(Cl)cc1Cl	100	105	110	101	102	101
Cn1cc(C=C2C(=O)CC(C)(C)CC2=O)c2ccccc21	32*	31*	33*	20*	38*	34*
COc1cc(/C=N/NC(=O)CCN2CCN(c3ccccc3)CC2)cc(OC)c1OC	80	87	79*	94	86	90
CCN1CCN(c2nc3c(c(=O)n(C)c(=O)n3C)n2Cc2cccc3ccccc23)CC1	111	116	120*[activator]	102	108	101
Oc1ccc(C2=Nn3c(nnc3-c3ccco3)SC2)cc1O	47*	49*	51*	70*	47*	65*
Cc1nn(-c2ccccc2)c2sc(-c3nnc(SCC(=O)O)o3)cc12	96	93	96	99	96	93
C=C[C@]1(C)C[C@H]1[C@H](NP(=O)(c1ccccc1)c1ccccc1)c1ccccc1	102	100	104	100	102	98
O=C(Cn1c(-c2cscn2)nc2ccccc21)Nc1cc(F)ccc1F	107	115	121*[activator]	105	106	102
Cc1ccc(-n2c(=O)cc(N3CCc4ccccc4C3)[nH]c2=O)cc1	107	110	126*[activator]	104	107	106
Cc1nc2ncccn2c1-c1csc(Nc2ccc(N(C)C)cc2)n1	93	92	90	107	92	92
CCOC(=O)/C=C1\SCC(=O)N1CCOc1cccc(Br)c1	79*	83	86	73*	62*	84
O=C(Nc1ccc2nc(-c3cccs3)[nH]c2c1)c1cccs1	77*	75*	76*	94	75*	86
Cc1nn(C)c(C)c1S(=O)(=O)N(CC(=O)NCc1cccs1)c1ccc(C(C)C)cc1	98	102	102	101	99	97
COc1ccc(CC(=O)c2ccccc2C(=O)O)cc1	130*[activator]	140*[activator]	143*[activator]	125*[activator]	126*[activator]	131*[activator]
O=C(NC1CCCCC1)c1noc2c1CCCCC2	110	114	120*[activator]	105	109	102
